Assay results as given in the supplement of paper PMC10849652.
Targets with a hit are over-represented here; the source holds about 7,900 in all. About 0.6% of all pairs of compound and target were hits. A number with no mark means an inactive call.

Experiments:
Assay in all cases: log2 fold change, soluble protein after heating vs DMSO (PISA); higher = thermal stabilisation; K562 cells, 10 uM, 30 min; active = over 0.2 and 3.5 SD of the protein, either way, in both replicates (recomputed)
[1] = compound: Cc1ccc(NC(=O)c2ccc(CN3CC[C@H](N(C)C)C3)c(C(F)(F)F)c2)cc1Nc1nccc(-c2cncnc2)n1 [bafetinib]
Procedure, shortened: (§1)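 For each measurement, 10 μM compound was applied for 30 min to K562 cells at 2×10^6 cells/mL. Aliquots were heated for 3 min across 48°C-58°C, pooled, and extracted in PBS with 0.5% NP-40 at 4°C; the supernatant after 21,000xg for 90 min was soluble protein. This was quantified by TMTpro 16plex LC-MS/MS with channel sums equalised, and thermal stability was reported relative to control samples from duplicates, on a log2 fold-change scale.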

[2] = compound: Cc1cccc(CC(=O)N2CCc3c2ccc(-c2cn(C)c4ncnc(N)c24)c3F)n1
Procedure, shortened: as §1

[3] = compound: Cc1cn(-c2cc(NC(=O)c3ccc(C)c(Nc4nccc(-c5cccnc5)n4)c3)cc(C(F)(F)F)c2)cn1 [nilotinib]
Procedure, shortened: as §1

[4] = compound: Cc1nc(Nc2n[nH]c3c2CN(C(=O)N[C@H](CN(C)C)c2ccccc2)C3(C)C)c2sccc2n1
Procedure, shortened: as §1

[5] = compound: Cc1nc(Nc2ncc(C(=O)Nc3c(C)cccc3Cl)s2)cc(N2CCN(CCO)CC2)n1 [dasatinib]
Procedure, shortened: as §1

[6] = compound: Cc1ncc(-c2ccnc(Nc3ccc(S(C)(=O)=O)cc3)n2)n1C(C)C
Procedure, shortened: as §1

[7] = compound: Cn1cc(-c2ccc3c(c2)CCN3C(=O)Cc2cccc(C(F)(F)F)c2)c2c(N)ncnc21
Procedure, shortened: as §1

[8] = compound: Cn1cc(-c2ccc3nnc(C(F)(F)c4ccc5ncccc5c4)n3n2)cn1
Procedure, shortened: as §1

[9] = compound: Cn1cncc1[C@@](N)(c1ccc(Cl)cc1)c1ccc2c(c1)c(-c1cccc(Cl)c1)cc(=O)n2C [tipifarnib]
Procedure, shortened: as §1

[10] = compound: FC(F)(F)c1ccc(/C=C/c2nc(COc3ccc(CCCCn4ccnn4)cc3)co2)cc1 [mubritinib]
Procedure, shortened: as §1

[11] = compound: NC(=O)Nc1cc(-c2cccc(F)c2)sc1C(=O)N[C@H]1CCCNC1
Procedure, shortened: as §1

[12] = compound: NC(=O)c1cnc(N[C@@H]2CCCC[C@@H]2N)nc1Nc1cccc(-n2nccn2)c1
Procedure, shortened: as §1

[13] = compound: NC1(c2ccc(-c3nc4ccn5c(=O)[nH]nc5c4cc3-c3ccccc3)cc2)CCC1
Procedure, shortened: as §1

[14] = compound: NCC(=O)Nc1ccc(-n2nc(C(F)(F)F)cc2-c2ccc3c(ccc4ccccc43)c2)cc1
Procedure, shortened: as §1

[15] = compound: Nc1ccccc1NC(=O)c1ccc(CNC(=O)OCc2cccnc2)cc1 [entinostat]
Procedure, shortened: as §1

[16] = compound: O=C(CCCCCCC(=O)Nc1ccccc1)NO [vorinostat]
Procedure, shortened: as §1

[17] = compound: O=C(CCCCCCNC(=O)c1cnc(N(c2ccccc2)c2ccccc2Cl)nc1)NO [citarinostat]
Procedure, shortened: as §1

[18] = compound: O=C(O)c1ccc2c(c1)nc(Nc1cccc(Cl)c1)c1ccncc12 [silmitasertib]
Procedure, shortened: as §1

[19] = compound: O=C1NC(=O)C(c2cnc3ccccn23)=C1c1cn2c3c(cc(F)cc13)CN(C(=O)N1CCCCC1)CC2
Procedure, shortened: as §1

[20] = compound: c1cc(OCCN2CCCCC2)cc(-c2n[nH]c3ccc(-c4nnc[nH]4)cc23)c1
Procedure, shortened: as §1

Chain of UniProt Q6P1R3 (Q6P1R3 whole entry, looked up): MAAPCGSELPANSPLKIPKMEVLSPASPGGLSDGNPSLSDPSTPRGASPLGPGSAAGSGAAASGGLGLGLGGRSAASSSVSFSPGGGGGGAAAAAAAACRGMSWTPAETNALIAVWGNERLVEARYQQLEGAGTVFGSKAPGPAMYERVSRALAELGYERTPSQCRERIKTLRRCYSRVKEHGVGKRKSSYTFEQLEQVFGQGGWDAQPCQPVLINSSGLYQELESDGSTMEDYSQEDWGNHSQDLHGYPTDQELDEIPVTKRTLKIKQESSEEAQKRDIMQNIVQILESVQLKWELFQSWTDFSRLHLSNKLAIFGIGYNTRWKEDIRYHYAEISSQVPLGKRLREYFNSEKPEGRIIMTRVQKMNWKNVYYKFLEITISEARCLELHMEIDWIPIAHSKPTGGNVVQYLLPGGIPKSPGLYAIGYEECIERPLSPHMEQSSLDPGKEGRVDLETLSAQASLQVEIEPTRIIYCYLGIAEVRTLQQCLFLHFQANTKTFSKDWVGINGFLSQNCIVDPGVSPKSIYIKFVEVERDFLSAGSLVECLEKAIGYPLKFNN
Chain of UniProt Q9UI43 (Q9UI43 whole entry, looked up): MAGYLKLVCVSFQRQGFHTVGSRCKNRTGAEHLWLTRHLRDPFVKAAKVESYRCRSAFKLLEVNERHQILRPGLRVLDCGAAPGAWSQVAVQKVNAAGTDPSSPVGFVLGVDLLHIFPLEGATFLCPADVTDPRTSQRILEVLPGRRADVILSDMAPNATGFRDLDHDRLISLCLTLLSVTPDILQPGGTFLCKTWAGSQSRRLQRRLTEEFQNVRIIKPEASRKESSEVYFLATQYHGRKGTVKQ
Chain of UniProt Q9BUK6 (Q9BUK6 whole entry, looked up): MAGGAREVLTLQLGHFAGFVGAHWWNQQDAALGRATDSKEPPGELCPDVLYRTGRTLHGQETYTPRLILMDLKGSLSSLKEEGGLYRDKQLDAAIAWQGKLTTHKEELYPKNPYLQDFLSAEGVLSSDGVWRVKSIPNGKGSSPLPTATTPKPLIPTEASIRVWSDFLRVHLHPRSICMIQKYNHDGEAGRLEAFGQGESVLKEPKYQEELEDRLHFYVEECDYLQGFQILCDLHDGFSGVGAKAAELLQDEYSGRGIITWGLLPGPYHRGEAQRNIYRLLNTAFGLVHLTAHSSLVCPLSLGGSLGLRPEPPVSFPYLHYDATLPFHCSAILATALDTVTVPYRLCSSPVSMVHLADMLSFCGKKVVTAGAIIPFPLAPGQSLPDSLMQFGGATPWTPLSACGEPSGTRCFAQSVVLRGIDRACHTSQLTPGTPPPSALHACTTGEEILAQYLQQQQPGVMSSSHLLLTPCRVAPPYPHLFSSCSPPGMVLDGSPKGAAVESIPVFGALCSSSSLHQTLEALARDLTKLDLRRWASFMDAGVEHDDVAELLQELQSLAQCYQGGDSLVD
Chain of UniProt Q9H4L5 (Q9H4L5 whole entry, looked up): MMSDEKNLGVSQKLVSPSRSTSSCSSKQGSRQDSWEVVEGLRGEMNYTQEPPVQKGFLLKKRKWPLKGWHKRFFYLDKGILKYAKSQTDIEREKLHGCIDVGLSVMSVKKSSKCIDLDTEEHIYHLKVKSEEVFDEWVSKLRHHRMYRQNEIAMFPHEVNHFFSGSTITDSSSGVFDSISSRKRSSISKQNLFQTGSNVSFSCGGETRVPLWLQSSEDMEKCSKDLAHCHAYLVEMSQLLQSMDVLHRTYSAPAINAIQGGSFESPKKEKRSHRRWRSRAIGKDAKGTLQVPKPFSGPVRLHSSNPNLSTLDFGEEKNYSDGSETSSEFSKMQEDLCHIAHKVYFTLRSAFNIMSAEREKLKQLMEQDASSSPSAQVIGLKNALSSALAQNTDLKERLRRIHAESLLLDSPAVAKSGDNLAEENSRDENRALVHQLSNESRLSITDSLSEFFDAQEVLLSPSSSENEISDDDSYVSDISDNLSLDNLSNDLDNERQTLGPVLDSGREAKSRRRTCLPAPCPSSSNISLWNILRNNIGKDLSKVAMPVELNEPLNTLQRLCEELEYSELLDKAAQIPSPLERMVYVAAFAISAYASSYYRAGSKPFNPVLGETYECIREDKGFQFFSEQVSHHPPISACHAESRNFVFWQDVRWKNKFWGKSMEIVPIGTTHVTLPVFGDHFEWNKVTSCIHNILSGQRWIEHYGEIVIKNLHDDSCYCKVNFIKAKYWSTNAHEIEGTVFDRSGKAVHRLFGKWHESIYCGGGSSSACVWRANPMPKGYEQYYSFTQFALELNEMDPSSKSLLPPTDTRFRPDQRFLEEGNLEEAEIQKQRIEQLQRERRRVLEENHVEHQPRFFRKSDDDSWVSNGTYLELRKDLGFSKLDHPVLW
Chain of UniProt O75052 (O75052 whole entry, looked up): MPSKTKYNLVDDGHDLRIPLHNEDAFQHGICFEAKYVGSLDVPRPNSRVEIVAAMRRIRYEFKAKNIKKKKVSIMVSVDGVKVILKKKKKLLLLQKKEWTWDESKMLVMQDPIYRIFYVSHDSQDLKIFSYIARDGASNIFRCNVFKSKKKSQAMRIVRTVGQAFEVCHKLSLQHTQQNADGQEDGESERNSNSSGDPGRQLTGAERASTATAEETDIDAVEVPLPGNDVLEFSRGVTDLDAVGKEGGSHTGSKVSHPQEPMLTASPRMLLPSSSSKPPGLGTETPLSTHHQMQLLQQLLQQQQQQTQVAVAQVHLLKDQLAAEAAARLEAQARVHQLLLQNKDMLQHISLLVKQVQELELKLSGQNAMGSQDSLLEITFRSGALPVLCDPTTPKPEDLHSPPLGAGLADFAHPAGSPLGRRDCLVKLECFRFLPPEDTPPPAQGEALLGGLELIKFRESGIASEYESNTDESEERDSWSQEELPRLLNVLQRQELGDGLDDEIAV
Chain of UniProt Q9HCD5 (Q9HCD5 whole entry, looked up): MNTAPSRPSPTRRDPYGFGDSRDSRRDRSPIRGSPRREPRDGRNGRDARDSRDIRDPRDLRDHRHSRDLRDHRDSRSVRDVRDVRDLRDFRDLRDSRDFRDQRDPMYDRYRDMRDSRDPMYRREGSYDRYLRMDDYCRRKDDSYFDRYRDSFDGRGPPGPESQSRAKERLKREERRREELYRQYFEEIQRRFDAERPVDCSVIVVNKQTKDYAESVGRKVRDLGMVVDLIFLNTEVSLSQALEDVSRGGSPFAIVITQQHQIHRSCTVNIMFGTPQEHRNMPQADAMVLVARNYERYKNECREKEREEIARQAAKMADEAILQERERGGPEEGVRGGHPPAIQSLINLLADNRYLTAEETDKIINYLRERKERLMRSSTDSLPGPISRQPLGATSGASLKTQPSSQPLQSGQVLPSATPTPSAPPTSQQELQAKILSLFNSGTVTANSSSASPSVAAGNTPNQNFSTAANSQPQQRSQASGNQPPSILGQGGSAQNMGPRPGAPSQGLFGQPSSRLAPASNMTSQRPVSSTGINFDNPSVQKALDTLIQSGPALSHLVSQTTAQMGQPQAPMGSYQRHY
Chain of UniProt Q16656 (Q16656 whole entry, looked up): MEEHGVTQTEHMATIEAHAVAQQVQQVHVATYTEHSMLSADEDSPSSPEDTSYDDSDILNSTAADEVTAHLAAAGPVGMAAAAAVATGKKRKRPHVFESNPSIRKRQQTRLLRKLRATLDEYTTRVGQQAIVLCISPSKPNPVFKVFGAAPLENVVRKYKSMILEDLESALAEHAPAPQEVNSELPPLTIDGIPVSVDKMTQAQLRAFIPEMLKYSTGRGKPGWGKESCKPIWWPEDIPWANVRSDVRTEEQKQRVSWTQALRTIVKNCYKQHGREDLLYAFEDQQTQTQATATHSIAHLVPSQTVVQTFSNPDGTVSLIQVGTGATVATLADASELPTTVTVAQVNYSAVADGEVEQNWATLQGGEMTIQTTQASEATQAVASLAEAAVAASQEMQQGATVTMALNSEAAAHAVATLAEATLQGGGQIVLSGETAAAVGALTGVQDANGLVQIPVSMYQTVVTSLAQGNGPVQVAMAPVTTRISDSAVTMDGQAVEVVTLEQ
Chain of UniProt P03886 (P03886 whole entry, looked up): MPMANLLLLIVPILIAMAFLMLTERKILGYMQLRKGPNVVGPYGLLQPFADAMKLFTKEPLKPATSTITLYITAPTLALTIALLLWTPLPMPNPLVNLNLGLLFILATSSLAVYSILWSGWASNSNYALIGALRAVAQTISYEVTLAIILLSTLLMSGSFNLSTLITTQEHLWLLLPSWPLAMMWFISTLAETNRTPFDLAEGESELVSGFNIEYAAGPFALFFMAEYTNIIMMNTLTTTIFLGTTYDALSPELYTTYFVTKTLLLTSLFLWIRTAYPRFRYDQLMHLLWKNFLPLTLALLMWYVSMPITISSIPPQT
Chain of UniProt Q8WUY8 (Q8WUY8 whole entry, looked up): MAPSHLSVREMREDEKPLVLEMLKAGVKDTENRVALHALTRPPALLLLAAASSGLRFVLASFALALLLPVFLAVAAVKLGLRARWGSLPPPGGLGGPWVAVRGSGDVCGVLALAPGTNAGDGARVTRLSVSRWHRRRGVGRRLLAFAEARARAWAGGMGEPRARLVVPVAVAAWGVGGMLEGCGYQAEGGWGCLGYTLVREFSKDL
Chain of UniProt Q9Y314 (Q9Y314 whole entry, looked up): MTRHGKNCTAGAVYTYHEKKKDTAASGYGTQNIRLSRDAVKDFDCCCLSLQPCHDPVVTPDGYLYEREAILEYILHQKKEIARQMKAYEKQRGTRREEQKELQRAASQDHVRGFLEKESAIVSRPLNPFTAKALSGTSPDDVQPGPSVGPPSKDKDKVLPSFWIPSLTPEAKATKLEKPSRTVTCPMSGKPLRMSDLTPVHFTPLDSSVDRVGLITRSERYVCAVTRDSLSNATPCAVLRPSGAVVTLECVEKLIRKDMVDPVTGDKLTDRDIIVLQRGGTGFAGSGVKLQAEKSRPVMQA
Chain of UniProt Q86UD1 (Q86UD1 whole entry, looked up): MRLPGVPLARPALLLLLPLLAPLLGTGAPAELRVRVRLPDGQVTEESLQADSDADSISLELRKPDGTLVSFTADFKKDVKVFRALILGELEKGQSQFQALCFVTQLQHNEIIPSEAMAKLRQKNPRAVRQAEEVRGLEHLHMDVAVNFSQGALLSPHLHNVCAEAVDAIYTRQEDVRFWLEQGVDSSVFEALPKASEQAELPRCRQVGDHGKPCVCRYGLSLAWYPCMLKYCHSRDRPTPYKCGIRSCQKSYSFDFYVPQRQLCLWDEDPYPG

| Target | log2 fold change [1] | log2 fold change [2] | log2 fold change [3] | log2 fold change [4] | log2 fold change [5] | log2 fold change [6] | log2 fold change [7] | log2 fold change [8] | log2 fold change [9] | log2 fold change [10] | log2 fold change [11] | log2 fold change [12] | log2 fold change [13] | log2 fold change [14] | log2 fold change [15] | log2 fold change [16] | log2 fold change [17] | log2 fold change [18] | log2 fold change [19] | log2 fold change [20] |
| --- | --- | --- | --- | --- | --- | --- | --- | --- | --- | --- | --- | --- | --- | --- | --- | --- | --- | --- | --- | --- |
| NRF1 isoform 4 (UniProt Q16656) | -0.057 | 0.023 | -0.099 | -0.152 | -0.123 | -0.042 | 0.054 | -0.096 | 0.022 | 0.035 | 0.021 | -0.088 | -0.129 | -0.037 | 0.056 | 0.047 | 0.039 | -0.02 | -0.064 | 0.04 |
| MRPS17 (UniProt Q9Y2R5) | 0.264 | -0.01 | -0.314 | 0.067 | -0.122 | -0.012 | -0.052 | 0.035 | -0.088 | 0.179 | -0.035 | 0.091 | -0.138 | -0.018 | -0.027 | 0.191 | 0.05 | -0.051 | -0.047 | 0.02 |
| NOSIP (UniProt Q9Y314) | 0.085 | 0.066 | -0.11 | -0.277 | -0.229 | 0.247 | -0.063 | -0.111 | -0.128 | -0.098 | 0 | -0.004 | -0.095 | -0.121 | 0.16 | 0.163 | 0.136 | 0.082 | -0.095 | 0.019 |
| MTMR14 (UniProt Q8NCE2) | -0.051 | -0.089 | -0.023 | -0.04 | -0.063 | 0.016 | -0.006 | -0.084 | -0.035 | 0.058 | -0.02 | -0.08 | -0.087 | -0.075 | 0.024 | 0.093 | 0.08 | 0.071 | -0.081 | 0.039 |
| MSTO1 (UniProt Q9BUK6) | -0.03 | 0.028 | -0.057 | 0.033 | -0.174 | -0.005 | 0.064 | 0.037 | -0.096 | 0.011 | 0.013 | 0.015 | -0.144 | -0.059 | -0.005 | 0.053 | 0.08 | -0.015 | -0.045 | 0.017 |
| PACRGL (UniProt Q8N7B6) | – | – | – | – | – | – | – | – | – | – | 0.055 | – | – | – | -0.116 | – | – | – | – | – |
| MRM2 (UniProt Q9UI43) | – | – | -0.069 | -0.049 | -0.381 | 0.043 | 0.164 | – | -0.011 | – | – | -0.202 | – | -0.211 | – | – | – | – | – | – |
| NOS1AP (UniProt O75052) | -0.052 | – | – | – | – | – | 0.067 | -0.179 | -0.037 | 0.165 | – | – | -0.27 | -0.302 | – | – | -0.225 | 0.312 | -0.186 | 0.59 |
| NAT14 (UniProt Q8WUY8) | -0.071 | – | 0.003 | -0.052 | -0.066 | 0 | -0.06 | -0.209 | 0.054 | 0.118 | 0.038 | -0.135 | -0.108 | -0.33 | -0.033 | – | 0.04 | 0 | -0.037 | -0.108 |
| MXRA7 isoform 3 (UniProt P84157) | – | – | – | – | – | – | – | -0.078 | 0.011 | – | – | – | – | – | – | – | – | – | – | – |
| MSANTD2 (UniProt Q6P1R3) | – | – | – | – | -0.042 | – | – | – | – | – | -0.041 | – | – | -0.065 | -0.184 | – | -0.124 | – | 0.004 | 0.16 |
| OAF (UniProt Q86UD1) | – | – | – | – | – | – | – | 0.199 | – | -0.104 | -0.089 | – | -0.188 | – | -0.029 | – | – | 0.019 | – | – |
| MLH1 (UniProt P40692) | -0.063 | 0.035 | – | – | -0.212 | – | 0.005 | – | 0.047 | -0.073 | – | 0.058 | -0.102 | – | – | -0.042 | – | -0.017 | -0.098 | – |
| NUDT7 (UniProt P0C024) | 0.418 | -0.122 | 0.093 | 0.006 | – | -0.03 | – | 0.027 | – | – | 0.01 | – | – | – | -0.05 | 0.286 | – | – | 0.12 | – |
| PAFAH2 (UniProt Q99487) | -0.083 | – | – | – | -0.146 | – | 0.079 | 0.029 | 0.611 (active) | – | 0.079 | -0.194 | – | 0.04 | 0.075 | – | – | – | – | – |
| MITF (UniProt O75030) | – | 0.001 | -0.071 | -0.07 | – | -0.047 | – | – | – | 0.084 | -0.023 | 0.021 | -0.11 | 0.302 | -0.048 | 0.2 | 0.083 | 0.071 | – | -0.022 |
| OSBPL3 (UniProt Q9H4L5) | – | – | 0.316 | 0.114 | 0.447 | -0.213 | -0.081 | -0.173 | -0.17 | – | -0.079 | -0.43 | – | 0.106 | 0.077 | – | -0.077 | – | 0.307 | -0.072 |
| MT-ND1 (UniProt P03886) | -0.199 | – | 0.102 | -0.079 | -0.149 | -0.061 | 0.066 | -0.036 | 0.633 (active) | 0.114 | 0.166 | 0.244 | -0.004 | 0.289 | -0.051 | – | 0.05 | 0.039 | 0.1 | -0.075 |
| NKTR (UniProt P30414) | 1.06 | – | – | – | – | – | – | – | 0.163 | 0.167 | – | – | 0.074 | – | – | – | – | -0.023 | – | – |
| NCOA5 (UniProt Q9HCD5) | – | -0.04 | -0.428 | -0.92 (active) | -0.043 | 0.218 | – | -0.203 | 0.164 | – | -0.101 | – | – | – | -0.011 | 0.023 | – | – | – | – |
| NIPSNAP2 (UniProt C9J7B1) | -0.045 | – | – | – | – | – | – | – | – | 0.173 | -0.009 | 0.175 | -0.017 | – | 0.148 | – | – | 0.019 | – | – |
| MORC2 (UniProt Q9Y6X9) | -0.036 | – | – | – | – | – | – | – | 0.018 | 0.126 | – | -0.193 | -0.118 | – | – | – | – | -0.066 | -0.151 | – |
